# Like-named read-outs stand apart in the source and are kept apart here.
# What was measured:
# Set-up in all cases: species or system human, MV4-11 + K-562 + COLO205 + SK-N-BE2 + OVCAR-8
# [1] = system: ICK; details: read-out: apparent Kd, n = 1
# [2] = system: IKBKE; details: read-out: apparent Kd, n = 1
# [3] = system: PIK3C3; details: read-out: apparent Kd, n = 1
# [4] = system: PRKX;PRKY; details: read-out: apparent Kd, compound concentrations: 100 nM and 1000 nM (sheet 'Samples'), n = 1
# [5] = system: ERN2; details: read-out: apparent Kd, compound concentrations: 100 nM and 1000 nM (sheet 'Samples'), n = 1
# [6] = system: BRAF; details: read-out: apparent Kd, compound concentrations: 100 nM and 1000 nM (sheet 'Samples'), n = 1
# [7] = system: ERN1; details: read-out: apparent Kd, compound concentrations: 100 nM and 1000 nM (sheet 'Samples'), n = 1
# [8] = system: MAP4K1; details: read-out: apparent Kd, compound concentrations: 100 nM and 1000 nM (sheet 'Samples'), n = 1
# [9] = system: TAOK2; details: read-out: apparent Kd, n = 1
# [10] = system: ATM; details: read-out: apparent Kd, compound concentrations: 100 nM and 1000 nM (sheet 'Samples'), n = 1
# [11] = system: MAP3K11; details: read-out: apparent Kd, compound concentrations: 100 nM and 1000 nM (sheet 'Samples'), n = 1
# [12] = system: MELK; details: read-out: apparent Kd, n = 1
# [13] = system: PRKAA1; details: read-out: apparent Kd, n = 1
# [14] = system: PRKAA2; details: read-out: apparent Kd, compound concentrations: 100 nM and 1000 nM (sheet 'Samples'), n = 1
# [15] = system: PRKAG2; details: read-out: apparent Kd, compound concentrations: 100 nM and 1000 nM (sheet 'Samples'), n = 1
# [16] = system: TEC; details: read-out: apparent Kd, n = 1
# [17] = system: PYGL; details: read-out: apparent Kd; compound concentrations: 100 nM and 1000 nM (sheet 'Samples'), CATDS: 3.8130802338003297E-2; n = 1
# [18] = system: STK4; details: read-out: apparent Kd, n = 1
# [19] = system: CSNK1E; details: read-out: apparent Kd; compound concentrations:100 nM and 1000 nM (sheet 'Samples'); n = 1
# [20] = compound concentrations:100 nM and 1000 nM (sheet 'Samples')
structure (smiles),measurement,setting,value
Cn1cc(C2=C(c3cn(CCCO)c4ccccc34)C(=O)NC2=O)c2ccccc21 [RO0317377-000],potency estimated from few doses,"[1]; compound concentrations: 100 nM and 1000 nM (sheet 'Samples'), CATDS: 0.109854156237019",1.46 µM
CCn1cc(-c2ccnc3[nH]c(-c4cccc(CN(C)C)c4)cc23)c(-c2ccc(NC(=O)N(C)C)cc2)n1 [GSK1070916],potency estimated from few doses,[2]; [20],1.96 µM
same,potency estimated from few doses,[3]; [20],1.5 µM
O=C1N=C(NCC(CO)c2ccccc2)S/C1=C\c1ccc2ncccc2c1 (stereo not drawn) [RO4582641-000],potency estimated from few doses,[4]; CATDS: 6.1310776599809498E-2,1.91 µM
O=C1N=C(NCCc2cccc(F)c2)S/C1=C\c1ccc2ncccc2c1 [RO4508344-000],potency estimated from few doses,[5]; CATDS: 7.9069869208326996E-2,1.66 µM
CC(C)c1nc(-c2cccc(NS(=O)(=O)c3ccccc3)c2)c(-c2ccnc(Nc3ccc4c(c3)CN(C)CC4)n2)s1 [GSK1649598A],potency estimated from few doses,[6]; CATDS: 1.66184718911398E-2,0.621 µM
same,potency estimated from few doses,[7]; CATDS: 1.5593168360276599E-2,0.758 µM
same,potency estimated from few doses,[5]; CATDS: 3.39417380215319E-2,0.124 µM
same,potency estimated from few doses,[8]; CATDS: 1.9870950610889799E-2,0.381 µM
same,potency estimated from few doses,"[9]; compound concentrations: 100 nM and 1000 nM (sheet 'Samples'), CATDS: 1.5717541572097499E-2",0.739 µM
CCc1nc(-c2cccc(N(C)S(=O)(=O)c3ccccc3)c2)c(-c2ccnc(Nc3ccc(N4CCN(C(C)=O)CC4)nc3)n2)s1 [GSK1645895A],potency estimated from few doses,"[3]; compound concentrations: 100 nM and 1000 nM (sheet 'Samples'), CATDS: 0.15936807020930999",1.34 µM
O=C1N=C(NCc2cccs2)SC1Cc1ccc2ncccc2c1 (stereo not drawn) [RO4629078-000],potency estimated from few doses,[10]; CATDS: 2.5456508312119999E-2,0.123 µM
same,potency estimated from few doses,[11]; CATDS: 8.9937609356747009E-3,0.89 µM
same,potency estimated from few doses,"[12]; compound concentrations: 100 nM and 1000 nM (sheet 'Samples'), CATDS: 7.0296492391178304E-3",2.19 µM
same,potency estimated from few doses,"[13]; compound concentrations: 100 nM and 1000 nM (sheet 'Samples'), CATDS: 1.35837809267181E-2",0.343 µM
same,potency estimated from few doses,[14]; CATDS: 1.00285824398185E-2,0.665 µM
same,potency estimated from few doses,[15]; CATDS: 1.6046460203227E-2,0.253 µM
same,potency estimated from few doses,[4]; CATDS: 7.8908157683285005E-3,1.35 µM
same,potency estimated from few doses,"[16]; compound concentrations: 100 nM and 1000 nM (sheet 'Samples'), CATDS: 8.6375652210939294E-3",1 µM
CC(C)c1cc(-c2ccc3c(N)n[nH]c3c2)nc(N)n1 [GSK2250882A],potency estimated from few doses,[12]; [20],1.3 µM
Cc1cccc(-c2cc(-c3c[nH]nc3-c3ccccn3)ccn2)c1 [GW679395X],potency estimated from few doses,[16]; [20],1.32 µM
O=C1N=C(NCc2ccccc2)S/C1=C\c1ccc2ncccc2c1 [RO4442080-000],potency estimated from few doses,[4]; CATDS: 0.10891085030607001,0.835 µM
COc1ccc(Nc2nccc(N3CCC(NC(=O)Nc4ccc5c(c4)OCO5)C3)n2)cc1 (stereo not drawn) [GSK1379745A],potency estimated from few doses,[17],1.67 µM
Cc1ccc(O)cc1Nc1ccnc2cc(-c3ccc(CN4CCCCC4)o3)ccc12 [GW557777X],potency estimated from few doses,"[16]; compound concentrations: 100 nM and 1000 nM (sheet 'Samples'), CATDS: 1.34758228974899E-2",1.04 µM
CN1C(=O)c2ccccc2N(C)c2nc(Nc3cnn(C4CCNCC4)c3)ncc21 [XMD-17-51],potency estimated from few doses,"[13]; compound concentrations: 100 nM and 1000 nM (sheet 'Samples'), CATDS: 1.61806798261299E-2",0.911 µM
same,potency estimated from few doses,[15]; CATDS: 1.7077716006994301E-2,0.75 µM
same,potency estimated from few doses,"[9]; compound concentrations: 100 nM and 1000 nM (sheet 'Samples'), CATDS: 5.5086775745804402E-2",0.0424 µM
CCN(CC)CCOc1ccc(Nc2ncc3cc(-c4c(Cl)cccc4Cl)c(=O)n(C)c3n2)cc1 [SB-601273],potency estimated from few doses,[9]; [20],1.15 µM
CS(=O)(=O)Cc1ccc(Nc2nccc(-c3c(-c4cccc(NC(=O)C5CCCCC5)c4)nn4ncccc34)n2)cc1 [GSK350559A],potency estimated from few doses,[18]; [20],1.77 µM
CN(C)Cc1ccc(-c2ccc3c(Nc4ccc(Oc5ccccn5)cc4)ccnc3c2)o1 [GW567148X],potency estimated from few doses,"[13]; compound concentrations: 100 nM and 1000 nM (sheet 'Samples'), CATDS: 1.81087827293436E-2",1.38 µM
O=S(=O)(CCOCc1ccc(-c2ccc3ncnc(Nc4ccc(OCc5cccc(F)c5)c(Cl)c4)c3c2)o1)c1ccccc1 [GW615311X],potency estimated from few doses,[10]; CATDS: 0.104410485471121,0.179 µM
same,potency estimated from few doses,"[2]; compound concentrations: 100 nM and 1000 nM (sheet 'Samples'), CATDS: 3.0296968888376598E-2",1.15 µM
CN1CCN(Cc2ccc(NC(=O)Nc3ccc(N(C)c4ccnc(Nc5ccc(CS(C)(=O)=O)cc5)n4)cc3)cc2)CC1.Cl [GW827654A],potency estimated from few doses,[8]; CATDS: 4.9471634979456398E-2,0.557 µM
COc1cc2ncn(-c3cc(OCCCc4ccccc4)c(C(N)=O)s3)c2cc1OC [GSK205189A],potency estimated from few doses,[13]; [20],1.02 µM
Nc1ncc(-c2cn[nH]c2)c2scc(-c3ccc4c(c3)CCN4C(=O)Cc3ccccc3)c12 [GSK2593067A],potency estimated from few doses,"[18]; compound concentrations: 100 nM and 1000 nM (sheet 'Samples'), CATDS: 7.8104026917421798E-2",0.768 µM
N#Cc1cccc(Nc2nccc(-c3cnn4ncccc34)n2)c1 [GW778894X],potency estimated from few doses,[19],0.314 µM
same,potency estimated from few doses,[1]; [20],0.00167 µM
same,potency estimated from few doses,[3]; [20],0.994 µM
CN1CCc2ccc(Nc3nccc(-c4c(-c5cccc(NC(=O)c6c(F)cccc6F)c5)nc5ccccn45)n3)cc2C1.Cl [GSK1010829B],potency estimated from few doses,"[18]; compound concentrations: 100 nM and 1000 nM (sheet 'Samples'), CATDS: 3.6315985659661598E-2",1.17 µM
same,potency estimated from few doses,"[9]; compound concentrations: 100 nM and 1000 nM (sheet 'Samples'), CATDS: 3.64108611477112E-2",1.17 µM
CC(C)c1nc(-c2cccc(NS(=O)(=O)c3c(F)cccc3F)c2F)c(-c2ccnc(Nc3ccc(N4CCOCC4)nc3)n2)s1 [GSK2008607A],potency estimated from few doses,[6]; CATDS: 1.89965490605935E-2,1.67 µM
same,potency estimated from few doses,[7]; CATDS: 1.9066828422081999E-2,1.65 µM
same,potency estimated from few doses,[5]; CATDS: 2.27822446193667E-2,0.926 µM
same,potency estimated from few doses,[11]; CATDS: 3.6955578451965801E-2,0.316 µM
same,potency estimated from few doses,[14]; CATDS: 2.0597012246937899E-2,1.25 µM
